TrxR1 substrate: qHTS Assay for Substrates of Mammalian Selenoprotein Thioredoxin Reductase 1 (TrxR1): qHTS | 390,000 tested, 0.01% active | purified TrxR1 substrate turnover, NADPH consumption readout | Potency, µM (highest dose often 114 µM), for the others: top-dose activity change, negative = substrate turnover | Thioredoxin reductase 1, cytoplasmic (Rattus norvegicus), O89049; note: potency is the fitted concentration of half-maximal effect; nearly all actives have a fitted effect of over 50% in size
Target sequence (O89049 whole entry, looked up): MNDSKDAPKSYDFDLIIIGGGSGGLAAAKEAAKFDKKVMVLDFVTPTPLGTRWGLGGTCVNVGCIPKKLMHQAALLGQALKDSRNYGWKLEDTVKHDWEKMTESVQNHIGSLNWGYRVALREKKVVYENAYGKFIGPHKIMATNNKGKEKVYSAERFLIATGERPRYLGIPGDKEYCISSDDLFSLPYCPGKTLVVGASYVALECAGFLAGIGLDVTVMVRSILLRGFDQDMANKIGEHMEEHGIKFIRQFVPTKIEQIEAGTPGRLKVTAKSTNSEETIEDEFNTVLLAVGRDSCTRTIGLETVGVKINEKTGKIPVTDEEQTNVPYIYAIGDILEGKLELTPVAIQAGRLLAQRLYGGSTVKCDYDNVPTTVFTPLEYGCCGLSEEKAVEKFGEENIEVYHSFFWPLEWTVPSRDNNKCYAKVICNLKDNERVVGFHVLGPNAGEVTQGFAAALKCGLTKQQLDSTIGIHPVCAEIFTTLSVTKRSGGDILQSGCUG
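Rat TrxR1, dispensed at 90 nM, was prereduced with 400 uM NADPH (final) for 5 min at ~22 deg C, then incubated with compound 15 min before 400 uM selenite. A first-read NADPH fluorescence drop versus no-compound background flagged substrates.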
rTrxR1 inhibitor: qHTS Assay for Inhibitors of Mammalian Selenoprotein Thioredoxin Reductase 1 (TrxR1): qHTS; Thioredoxin reductase 1, cytoplasmic (Rattus norvegicus), O89049; Potency, µM (series often up to 114 µM), for inactives: at the top dose activity change, negative = inhibition, hits mostly inhibitors; recombinant rTrxR1, NADPH fluorescence consumption, selenite substrate; 390,000 tested, 1% active; note: potency is the fitted concentration of half-maximal effect; nearly all actives have a fitted effect of over 65% in size
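Rat TrxR1 (90 nM in the dispensed reagent) was pre-reduced with 400 uM NADPH for 5 min at room temperature, then incubated with compound for 15 min. After 400 uM selenite was added, NADPH fluorescence (Ex 340/Em 450 nm) was followed for 8 min.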
Integrin act MD: qHTS for Activators of Integrin-Mediated Alleviation for Muscular Dystrophy | alpha7betagal myoblasts, beta-gal FDG fluorescence, 48 h | 350,000 tested, 0.064% active | AID 624291, 2012 | Potency, µM (top dose mostly 38.3 µM), for inactives: at the highest dose activation, most hits filed as activators;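 note: potency is the fitted concentration of half-maximal effect; 100% = response of the positive control SU9516; nearly all actives have a fitted effect of over 60% in size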
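Alpha7betagal+/- myoblasts (passage 13) were plated 16-24 hr, then exposed to compounds (1:260 dilution of DMSO stock) for 48 hours at 37C. After MPER lysis, β-galactosidase reporter activity was read as FDG fluorescence (ex 480/em 540) after 30 minutes.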
GALK inhibitor: qHTS Assay for Inhibitors of Human Galactokinase (GALK); Purified GALK, Kinase-Glo residual ATP luminescence; Potency, µM (doses to about 57.5 µM), for the others: at the highest dose activity change, negative = inhibition, hits mostly inhibitors; 270,000 tested, 0.007% active; note: potency is the fitted concentration of half-maximal effect
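Kinase-Glo Plus luminescence measured ATP left after a 1 h room-temperature reaction. The reaction used 5 nM GALK, 100 uM galactose and 35 uM ATP at pH 8.0 (20 mM HEPES, 5 mM MgCl2, 60 mM NaCl, 1 mM DTT, 0.01% BSA).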
LDHA block: qHTS assay for inhibitors of human lactate dehydrogenase; purified LDHA, NADH/diaphorase-resazurin fluorescence; stronger effect = lower value; activity change, % (values are at about 110 or 230 µM); 480,000 tested, 0.15% active; AID 1347041, 2019; in the data active = activity change below about -30%; inconclusive = mostly about -25% to -30%;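 note: plate controls were DMSO wells for no effect and wells without enzyme for full effect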
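Human LDH5 (2 nM) was incubated with 0.06 mM NADH and 0.2 mM pyruvate for 5 min at room temperature in Tris pH 7.4. Remaining NADH was coupled through diaphorase/resazurin, and resorufin fluorescence was read at 0 and 20 min.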
PI4K2A inh: qHTS for small molecular inhibitors of PI4K2A; Phosphatidylinositol 4-kinase type 2-alpha (Homo sapiens), Q9BTU6; purified PI4K2A, ADP-Glo luminescence, 1 h; stronger effect = lower value; activity change, negative = inhibition, % at 76.9 µM; 420,000 tested, 0.13% active; in the data active = activity change below about -50%; inconclusive = mostly about -30% to -49%;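 note: -100% = wells without enzyme as full effect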
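PI4K2A activity was measured by ADP-Glo luminescence: enzyme (4 ug/mL stock) and phosphatidylinositol (1.2 mM stock) in Tris pH 7.5/MgCl2/EGTA/Triton X-100 buffer were reacted with ATP (300 microM stock) for one hour at ambient temperature.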
An asterisk follows results filed as active; [ ] = another dose, or the depositor's remark. An excerpt weighted towards active compounds, which were near 1.1% of everything screened. Unless noted, calls come from the whole dose curve; as a rule, active = well fitted curve in the direction sought with a large enough effect; inconclusive = small, poorly fitted or top-dose-only effect, or another doubt; inactive = no such curve, though single readings can be large; an effect the other way counts as inactive or inconclusive. Unless noted, % is set by controls: 0 for no effect and ±100 for the full control effect.

COc1ccc(CNC(=O)Nc2ccc(C)cc2C)cc1 was read as TrxR1 substrate 2%, rTrxR1 inhibitor 37%, Integrin act MD -8%, GALK inhibitor 4%, LDHA block -2 and PI4K2A inh 0.
Screening Cc1cc(/C=C2/C(=N)N3C(=NC2=O)SN=C3S(C)(=O)=O)c(C)n1-c1ccccc1F returned TrxR1 substrate -13%, rTrxR1 inhibitor -28%, Integrin act MD -5%, GALK inhibitor -4%, LDHA block -5 and PI4K2A inh -5.
Screening Cc1oc2cc(OCC(=O)Nc3ccc4c(c3)OCCO4)ccc2c(=O)c1-c1ccccc1 returned LDHA block -1.
CCC(C)c1ccc2oc(-c3ccc(Cl)c(NC(C)=O)c3)nc2c1 (stereo unspecified) was read as LDHA block 2.
Screening CC1CCc2c(sc(NC(=O)c3ccco3)c2C(=O)O)C1 (stereo unspecified) returned TrxR1 substrate -8%, rTrxR1 inhibitor 4%, Integrin act MD -14%, GALK inhibitor -2%, LDHA block -41* and PI4K2A inh 0.
`COC(=O)c1cc(OC)c(OC)cc1NC(=S)NC(=O)c1ccco1` gave TrxR1 substrate -2%, rTrxR1 inhibitor 14µM*, Integrin act MD -13%, GALK inhibitor -3%, LDHA block 1 and PI4K2A inh 4.
Screening COc1ccc(-c2nc3cc(NC(=O)c4ccccc4)ccc3o2)cc1 returned LDHA block -39*.
Screening CCOc1ccc(-n2c(-c3ccccc3)c[n+]3c2CCC3)cc1 returned TrxR1 substrate 4%[57.1 µM], rTrxR1 inhibitor 6%, Integrin act MD inconclusive, GALK inhibitor -4%, LDHA block -5 and PI4K2A inh 3.
Screening O=C(N/N=C\c1ccc([N+](=O)[O-])o1)c1cncc(Br)c1 returned TrxR1 substrate 2%[57.1 µM], rTrxR1 inhibitor 22µM*, Integrin act MD -36%, GALK inhibitor 6%, LDHA block 7 and PI4K2A inh -1.
For CCc1nc(Cn2cnc3c2c(=O)n(C)c(=O)n3C)cs1 the results were LDHA block -2.
Screening COCC(C)NC(=O)CCS(=O)(=O)c1nc(-c2ccc(OC)cc2)cc(C(F)(F)F)n1 (stereo unspecified) returned TrxR1 substrate 17%, rTrxR1 inhibitor 56µM*, Integrin act MD -46%, GALK inhibitor 0%, LDHA block -8 and PI4K2A inh 7.
For N#CCc1ccc(NC(=O)CNc2ccccc2C(N)=O)cc1 the results were LDHA block -2.
`CC(C)c1nnc2ccc(N3CCC(C(=O)Nc4ccccc4N4CCCC4)CC3)nn12` gave LDHA block -7.
`CCOc1ccccc1N1C(=O)CC(Nc2ccc(N3CCOCC3)cc2)C1=O` (stereo unspecified) gave TrxR1 substrate 6%[57.1 µM], rTrxR1 inhibitor 7.1µM*, Integrin act MD -7%, GALK inhibitor -1%, LDHA block 18 and PI4K2A inh -7.
Screening Cc1ccc(N2C(=O)CS/C2=C(\C(Cl)=C(Cl)Cl)[N+](=O)[O-])cc1 returned TrxR1 substrate 0%, rTrxR1 inhibitor 32µM*, Integrin act MD -12%, GALK inhibitor 2%, LDHA block -11 and PI4K2A inh -12.
Screening CCc1cccc(NC(=O)c2c(-c3ccccc3Cl)noc2C)c1 returned LDHA block 7.
CC(=O)Nc1ncnc2c1c(-c1ccc(Cl)cc1)nn2C(C)(C)C was read as TrxR1 substrate 70%, rTrxR1 inhibitor 50%, Integrin act MD 20%, GALK inhibitor -2%, LDHA block 1 and PI4K2A inh 3.
Screening CCN(C(=O)COC(=O)/C=C/c1ccc(C)o1)c1c(N)n(Cc2ccccc2)c(=O)[nH]c1=O returned TrxR1 substrate -5%, rTrxR1 inhibitor 40µM*, Integrin act MD -13%, LDHA block -2 and PI4K2A inh 4.
For Cc1ccc(S(=O)(=O)/N=C(/NC(=S)Nc2ccccc2)c2ccccc2)cc1 the results were TrxR1 substrate 1%, rTrxR1 inhibitor 8.9µM*, Integrin act MD 1%, GALK inhibitor -3%, LDHA block -3 and PI4K2A inh -3.
